Activity calls are given as the source filed them. Rule for the calls: active = hit-call score of the fitted dose curve at least 0.9, where 1 is the maximum; inactive = score below 0.9.
Read-out: Bcl-2 (BAD) gene, BAD (gene 572)
Assay: LTEA_HepaRG_BAD: Life Technologies and Expression Analysis (LTEA) Assay for Bcl-2 (BAD) gene using HepaRG (AID 2283469)
Details: mRNA level, 48 h; actives raise or lower the signal
Procedure: LTEA_HepaRG is a cell based, multiplexed-readout assay that uses HepaRG, a human liver cell line, with measurements taken at 48 hours after chemical dosing on a 96-well plate.LTEA_HepaRG_BAD is one of 102 assay component(s) measured in the LTEA HepaRG cell culture assay. It is a marker of Cell proliferation, survival, death.Data from the assay component LTEA_HepaRG_BAD was analyzed into 1 endpoint. This assay endpoint, LTEA_HepaRG_BAD, was analyzed with bidirectional fitting relative to DMSO as the negative control and baseline of activity. Using a type of inducible reporter, measures of mRNA induction for gain or loss-of-signal activity can be used to understand regulation of transcription factor activity. To generalize the intended target to other relatable targets, this assay endpoint is annotated to the cell cycle intended target family, where the subfamily is Cell proliferation, survival, death.
A total of 1060 chemcials from the ToxCast library were tested in eight-point concentration-response experiments. Cell culture and cytotoxicity assays were conducted at Thermo Fisher Scientific's Custom Services facility (Madison, WI). A single lot of human HepaRG cells (Thermo Fisher Scientific, Frederick, MD) was used for the cell culture experiments. 96-well format collagen type I coated plates of human HepaRG cells were prepared using established methods. Briefly, cryopreserved HepaRG cells were thawed, plated at a density of approximately 100,000 cells/well in HepaRG Thaw, Plate, and General Purpose media (HPRG770, Thermo Fisher Scientific), and incubated for 48 hours. 0.5% DMSO was selected as vehicle control to balance the requisite need of DMSO in HepaRG cultures to maintain differentiation (for example, baseline metabolism, proportions of hepatocytes vs. cholangiocytes), while enabling further hepatic receptor pathway activation (for example, PXR and CAR) in response to chemical exposure. 48 hours after plating, the culture medium was replaced with HepaRG Serum-Free Incudtion Media. Cells were exposed to each test chemical in duplicate and maintained in CO2 incubators for another 48 hours. Chemical plates were thawed to room temperature and 200x concentrations of treatment groups were prepared. 8-point conentration-reponse curves were made with the highest exposure at 100 uM, followed by half-log dilutions, all in 0.5% DMSO. Each test plate contained variouse controls, induction positive controls (1mM phenobarbital), cytotoxicity positive controls ([…] aflatoxin B1), vehicle controls (0.5% DMSO), and total lysis controls (0.5% DMSO). Cell morphology images were taken using an Essen IncuCyte FLR automated microscope, with six 96-well plates imaged in about 24 minutes. Images were captured and exported and JPEG files. Spent culture media was transfered to black-well plates for the LDH assay, and remaining media was sorted at -80 C for later use. Cells were treated with RLT buffer and frozen until shipped for gene expression analysis. Total RNA was isolated from the cell suspension in 75 uL of Buffer RLT (Qiagen, Germantown, MD 20874) by Quintiles/Expression Analysis (Durham, NC) using a custom isolation procedure. Total RNA from each plate well was transferred to a preamplification plate. Fluidigm's 96.96 Dynamic ArrayTM (Fluidigm, Amsterdam, the Netherlands) technology was used for gene expression analyses by quantitative reverse transcription polymerase chain reaction (qRT-PCR, performed by Quintiles/Expression Analysis, Durham, NC)89. Standard TaqManTM Assays (Applied Biosystems/ThermoFisher Scientific, Foster City, CA) were used to assess the expression of 93 genes selected based on their selectivity and sensitivity to important hepatic receptors known to be modulated by environmental chemicals; importance in human hepatocyte functionality; and hepatotoxicity. […]

outcome, inactive:
O=C(c1ccccc1)c1ccccc1, CCCCC(CC)C(=O)O (stereo unspecified), O=C1NS(=O)(=O)c2ccccc21, OCC(CO)(CBr)CBr, N=C(N)c1ccc(OCCCCCOc2ccc(C(=N)N)cc2)cc1, CN(C)CCOC(c1ccccc1)c1ccccc1, CC(=O)Nc1ccc(O)cc1, CCCCC=O, O=C(CCCN1CCC(O)(c2ccc(Cl)cc2)CC1)c1ccc(F)cc1, Cc1[nH]nc2c1N=C(c1ccccc1Cl)c1cc([N+](=O)[O-])ccc1N2, CCCCCCCCCCCCCCC, CCC(C)c1ccccc1O (stereo unspecified), CN(Cc1cnc2nc(N)nc(N)c2n1)c1ccc(C(=O)N[C@@H](CCC(=O)O)C(=O)O)cc1, CCCCCCCCCCCCOS(=O)(=O)O, CCCCc1oc2ccccc2c1C(=O)c1cc(I)c(OCCN(CC)CC)c(I)c1, CS(=O)(=O)c1ccc([C@@H](CC2CCCC2)C(=O)Nc2cnccn2)cc1Cl

From PubChem BioAssay (EPA / NIEHS)
